These results are taken from paper PMC7862700, “An all-to-all approach to the identification of sequence-specific readers for epigenetic DNA modifications on cytosine”.

Common to all, as to assay: DAPPL (digital affinity profiling via proximity ligation, sequencing); 10 mM Tris-HCl pH 7.5, 50 mM NaCl, 1 mM DTT, 4% glycerol, room temperature, 30 min; GST-TFs on glutathione beads, 16-mer random dsDNA library, 0.1% formaldehyde crosslink after washing; high values mean tight binding
Conditions in all cases: protein: recombinant; tags: N-terminal GST; dsDNA, one strand shown

Assay [1] deals with T1, ETV2 (Homo sapiens, UniProt O00321 1-342).
T1 sequence: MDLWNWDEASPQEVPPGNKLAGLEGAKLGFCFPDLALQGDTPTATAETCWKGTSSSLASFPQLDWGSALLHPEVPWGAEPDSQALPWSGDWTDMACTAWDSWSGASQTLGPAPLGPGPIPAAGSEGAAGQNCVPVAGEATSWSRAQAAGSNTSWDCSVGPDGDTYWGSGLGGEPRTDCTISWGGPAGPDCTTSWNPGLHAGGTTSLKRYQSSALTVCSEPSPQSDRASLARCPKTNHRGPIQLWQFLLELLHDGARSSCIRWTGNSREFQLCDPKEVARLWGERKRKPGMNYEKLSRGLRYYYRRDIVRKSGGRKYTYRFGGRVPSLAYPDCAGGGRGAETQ
In a few lines:
(§1)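 GST fusions of human transcription factors were expressed in yeast and captured with glutathione beads. Once given DNA barcodes and pooled alongside a tag-only sample, they were incubated for 30 min at room temperature with 200 nmole of a random double-stranded 16-mer DNA library in Tris/NaCl/DTT/glycerol buffer, then washed, crosslinked (0.1% formaldehyde), proximity-ligated, PCR-amplified and sequenced on an Illumina NextSeq500. The binding signal of each hexamer is its read frequency for a factor divided by its frequency for the tag-only sample.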

For assay [2], the target named is T2, ELF3 (Homo sapiens, UniProt P78545 1-371).
T2 sequence: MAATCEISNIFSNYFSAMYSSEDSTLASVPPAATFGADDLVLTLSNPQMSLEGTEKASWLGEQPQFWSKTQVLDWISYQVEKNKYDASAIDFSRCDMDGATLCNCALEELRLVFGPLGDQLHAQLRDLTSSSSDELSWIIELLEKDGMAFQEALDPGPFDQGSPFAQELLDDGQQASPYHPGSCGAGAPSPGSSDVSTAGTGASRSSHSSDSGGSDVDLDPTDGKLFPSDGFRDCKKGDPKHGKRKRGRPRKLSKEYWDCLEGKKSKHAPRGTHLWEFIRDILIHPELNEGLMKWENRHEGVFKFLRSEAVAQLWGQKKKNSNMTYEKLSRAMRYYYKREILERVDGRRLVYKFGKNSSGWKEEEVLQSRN
In a few lines: as §1

Assay [3] has as its target ETV1 (Homo sapiens, UniProt P50549 1-477). In outline: as §1
In assay [4] the target is T3, ERF (Homo sapiens, UniProt P50548 1-548).
T3 sequence: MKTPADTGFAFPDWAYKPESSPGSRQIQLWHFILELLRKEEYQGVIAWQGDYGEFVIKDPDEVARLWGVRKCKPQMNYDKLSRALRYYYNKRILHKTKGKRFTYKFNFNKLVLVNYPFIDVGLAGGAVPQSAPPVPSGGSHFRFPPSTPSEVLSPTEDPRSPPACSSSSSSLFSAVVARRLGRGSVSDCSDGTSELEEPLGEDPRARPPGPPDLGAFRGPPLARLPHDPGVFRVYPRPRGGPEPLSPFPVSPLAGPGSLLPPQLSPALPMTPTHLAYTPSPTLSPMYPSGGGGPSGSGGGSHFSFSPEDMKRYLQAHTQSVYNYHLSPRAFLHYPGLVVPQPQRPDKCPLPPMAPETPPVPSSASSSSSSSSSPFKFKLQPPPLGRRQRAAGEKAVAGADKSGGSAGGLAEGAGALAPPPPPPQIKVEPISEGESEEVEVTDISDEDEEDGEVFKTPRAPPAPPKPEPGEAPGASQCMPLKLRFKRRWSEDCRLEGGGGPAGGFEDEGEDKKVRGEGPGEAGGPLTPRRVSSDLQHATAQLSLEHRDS
In outline:
as §1

Assay [5] concerns the target T4, ETV3L (Homo sapiens, UniProt Q6ZN32 1-361).
T4 sequence: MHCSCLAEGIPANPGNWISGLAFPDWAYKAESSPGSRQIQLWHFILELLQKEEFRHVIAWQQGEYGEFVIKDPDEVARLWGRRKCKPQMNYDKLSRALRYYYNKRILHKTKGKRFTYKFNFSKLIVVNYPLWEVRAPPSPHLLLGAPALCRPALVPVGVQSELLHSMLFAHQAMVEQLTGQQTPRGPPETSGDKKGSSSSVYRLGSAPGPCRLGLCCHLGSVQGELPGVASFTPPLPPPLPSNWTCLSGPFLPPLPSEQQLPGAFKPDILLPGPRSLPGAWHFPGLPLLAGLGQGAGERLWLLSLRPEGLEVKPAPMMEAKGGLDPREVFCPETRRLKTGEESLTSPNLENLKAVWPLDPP
In outline: as §1

In assay [6] the target is T5, ETS2 (Homo sapiens, UniProt P15036 1-469).
T5 sequence: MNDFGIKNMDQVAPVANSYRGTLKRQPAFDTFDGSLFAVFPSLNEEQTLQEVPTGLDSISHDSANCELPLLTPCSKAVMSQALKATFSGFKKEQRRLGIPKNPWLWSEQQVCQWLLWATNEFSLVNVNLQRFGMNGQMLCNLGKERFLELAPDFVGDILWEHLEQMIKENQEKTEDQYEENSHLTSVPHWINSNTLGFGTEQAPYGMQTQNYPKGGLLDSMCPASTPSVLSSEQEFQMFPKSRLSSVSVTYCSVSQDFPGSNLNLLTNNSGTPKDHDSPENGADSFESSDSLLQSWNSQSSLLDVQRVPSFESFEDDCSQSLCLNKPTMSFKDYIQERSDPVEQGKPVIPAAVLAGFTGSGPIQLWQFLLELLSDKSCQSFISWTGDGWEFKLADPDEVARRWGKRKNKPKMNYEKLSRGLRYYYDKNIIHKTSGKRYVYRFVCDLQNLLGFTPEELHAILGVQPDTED
In outline:
as §1

The target of assay [7] is T6, SPDEF (Homo sapiens, UniProt O95238 1-335).
T6 sequence: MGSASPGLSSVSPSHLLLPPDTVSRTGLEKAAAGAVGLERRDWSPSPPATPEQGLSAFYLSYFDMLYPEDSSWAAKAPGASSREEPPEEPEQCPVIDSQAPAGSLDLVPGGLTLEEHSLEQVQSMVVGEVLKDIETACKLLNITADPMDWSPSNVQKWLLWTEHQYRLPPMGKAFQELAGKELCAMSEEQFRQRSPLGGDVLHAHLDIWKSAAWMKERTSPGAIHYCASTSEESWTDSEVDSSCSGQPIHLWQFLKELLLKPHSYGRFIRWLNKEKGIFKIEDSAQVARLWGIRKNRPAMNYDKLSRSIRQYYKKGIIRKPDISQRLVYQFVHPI
In outline:
as §1

Assay [8] deals with T7, ETV7 (Homo sapiens, UniProt Q9Y603 1-341).
T7 sequence: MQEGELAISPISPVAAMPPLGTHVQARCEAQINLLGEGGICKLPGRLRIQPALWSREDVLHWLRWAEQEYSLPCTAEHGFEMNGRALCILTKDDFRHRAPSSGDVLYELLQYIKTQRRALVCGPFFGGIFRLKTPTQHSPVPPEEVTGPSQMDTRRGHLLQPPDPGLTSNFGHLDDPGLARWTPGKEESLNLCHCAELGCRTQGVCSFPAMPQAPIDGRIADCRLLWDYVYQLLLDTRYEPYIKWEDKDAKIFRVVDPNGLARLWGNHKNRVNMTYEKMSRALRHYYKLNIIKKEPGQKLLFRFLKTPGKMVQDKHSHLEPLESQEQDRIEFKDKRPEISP
In outline: as §1

In assay [9] the target is T8, ETV3 (Homo sapiens, UniProt P41162-2 1-143).
T8 sequence: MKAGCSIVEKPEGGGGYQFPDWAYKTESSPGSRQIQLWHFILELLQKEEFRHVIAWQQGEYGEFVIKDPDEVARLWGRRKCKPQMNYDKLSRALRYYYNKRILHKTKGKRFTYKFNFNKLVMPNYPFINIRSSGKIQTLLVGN
In outline:
as §1

The target of assay [10] is ETV6 (Homo sapiens, UniProt P41212 1-452). In a few lines:
as §1

ETV6, sequence (P41212 whole entry): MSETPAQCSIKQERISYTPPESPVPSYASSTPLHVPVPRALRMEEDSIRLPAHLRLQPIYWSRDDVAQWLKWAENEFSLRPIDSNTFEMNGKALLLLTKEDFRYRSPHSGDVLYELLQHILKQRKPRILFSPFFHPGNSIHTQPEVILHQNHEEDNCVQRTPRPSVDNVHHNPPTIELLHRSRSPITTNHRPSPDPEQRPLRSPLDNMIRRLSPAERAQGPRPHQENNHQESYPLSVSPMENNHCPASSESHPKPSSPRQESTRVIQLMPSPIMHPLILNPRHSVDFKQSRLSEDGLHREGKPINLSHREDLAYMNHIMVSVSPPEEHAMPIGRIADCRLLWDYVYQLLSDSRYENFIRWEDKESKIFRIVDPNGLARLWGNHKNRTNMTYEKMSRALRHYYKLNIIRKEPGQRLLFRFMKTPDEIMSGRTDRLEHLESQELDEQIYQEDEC
ETV1, sequence (P50549 whole entry): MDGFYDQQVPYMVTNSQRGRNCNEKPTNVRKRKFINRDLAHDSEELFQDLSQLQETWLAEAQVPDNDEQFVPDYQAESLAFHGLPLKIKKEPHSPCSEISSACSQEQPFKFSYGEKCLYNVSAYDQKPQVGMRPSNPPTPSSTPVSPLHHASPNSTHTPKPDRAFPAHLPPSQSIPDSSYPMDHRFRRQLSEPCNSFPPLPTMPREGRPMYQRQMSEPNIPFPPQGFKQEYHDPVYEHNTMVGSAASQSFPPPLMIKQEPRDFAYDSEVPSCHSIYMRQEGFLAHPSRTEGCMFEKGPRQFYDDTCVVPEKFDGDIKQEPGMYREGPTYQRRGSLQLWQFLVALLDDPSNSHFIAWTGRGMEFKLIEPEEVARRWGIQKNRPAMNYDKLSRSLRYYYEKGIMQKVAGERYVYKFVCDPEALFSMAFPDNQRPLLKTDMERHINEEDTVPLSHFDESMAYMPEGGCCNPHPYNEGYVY

For GCTATC, the binding signal in assay [1] was 1.04 fold enrichment (6-mer frequency, TF over GST control); in assay [2], 1.04 fold enrichment (6-mer frequency, TF over GST control); in [3] it was 1.09 fold enrichment (6-mer frequency, TF over GST control); in [4], 1.13 fold enrichment (6-mer frequency, TF over GST control); in assay [5], 1.07 fold enrichment (6-mer frequency, TF over GST control); in assay [6], 1.01 fold enrichment (6-mer frequency, TF over GST control). Besides, the binding signal in assay [7] is 1.11 fold enrichment (6-mer frequency, TF over GST control); in assay [8], 1.18 fold enrichment (6-mer frequency, TF over GST control); in assay [9] it was 1.03 fold enrichment (6-mer frequency, TF over GST control); in [10], 1.06 fold enrichment (6-mer frequency, TF over GST control).
